Assay [1] in a line: antimalarial activity against Dd2 strain (AID 2302;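 active means growth inhibition above 50% at the single 2 µM test dose, taken to imply half-maximal potency below 2 µM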;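 further: 0% = DMSO untreated growth and 100% = chloroquine plus artemisinin killed control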). Conditions: P. falciparum Dd2 in RBCs, LDH growth readout, 72 h; at 2 µM; active compounds read high.
The nature of assay [2]: human hepatoma cell viability loss – ATP luminescence, cytotoxicity control for P. falciparum antimalarial project, primary screen (AID 2303;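 active means inhibition above 50%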;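 further: 0% = DMSO wells and 100% = digitonin-killed cells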). To be noted: HepG2 viability, 24-48 h, at 10 µM, active compounds read high.
For assay [3], the target named is L-lactate dehydrogenase (Plasmodium falciparum (isolate CDC / Honduras)) (UniProt Q27743). Description: PfLDH activity inhibition – cell lysate, 3D7 strain, counter-screen for P. falciparum growth inhibition project (AID 2304).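 Further: 0% = vehicle and 100% = reference inhibitor.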 To be noted: P. falciparum 3D7 crude extract, LDH APAD/NBT absorbance; at 2 µM; active compounds read high.
Sequence of L-lactate dehydrogenase (Plasmodium falciparum (isolate CDC / Honduras)) (Q27743 whole entry, looked up): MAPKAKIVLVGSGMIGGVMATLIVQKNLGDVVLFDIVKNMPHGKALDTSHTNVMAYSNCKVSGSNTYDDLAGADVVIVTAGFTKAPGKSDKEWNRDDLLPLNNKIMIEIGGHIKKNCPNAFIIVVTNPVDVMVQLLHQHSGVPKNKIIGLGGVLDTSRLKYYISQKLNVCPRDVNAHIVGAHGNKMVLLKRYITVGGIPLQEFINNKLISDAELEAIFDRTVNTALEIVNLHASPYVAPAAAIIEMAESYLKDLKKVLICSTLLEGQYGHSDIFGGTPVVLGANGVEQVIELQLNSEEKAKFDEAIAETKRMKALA
Assay [4] can be described thus: inhibition of 3D7 malaria parasite growth – strain 3D7 (AID 2306).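 Further: 0% = DMSO wells and 100% = chloroquine plus artemisinin control wells.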 Conditions: P. falciparum 3D7 erythrocytic growth, LDH absorbance, 72 h; at 2 µM; active compounds read high.
The target of assay [5] is Calcium-dependent protein kinase 1 (Plasmodium falciparum (isolate 3D7)) (UniProt P62344). The experiment in a line: PfCDPK1 kinase inhibitors, biochemical, TCAMS library (AID 1159585; cut-off not given, nearly all actives have IC50 up to about 0.98 µM;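 further: inhibitors leave more ATP so luminescence rises with inhibition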). To be noted: recombinant PfCDPK1, Kinase-Glo ATP depletion luminescence.
Sequence of Calcium-dependent protein kinase 1 (Plasmodium falciparum (isolate 3D7)) (P62344 whole entry, looked up): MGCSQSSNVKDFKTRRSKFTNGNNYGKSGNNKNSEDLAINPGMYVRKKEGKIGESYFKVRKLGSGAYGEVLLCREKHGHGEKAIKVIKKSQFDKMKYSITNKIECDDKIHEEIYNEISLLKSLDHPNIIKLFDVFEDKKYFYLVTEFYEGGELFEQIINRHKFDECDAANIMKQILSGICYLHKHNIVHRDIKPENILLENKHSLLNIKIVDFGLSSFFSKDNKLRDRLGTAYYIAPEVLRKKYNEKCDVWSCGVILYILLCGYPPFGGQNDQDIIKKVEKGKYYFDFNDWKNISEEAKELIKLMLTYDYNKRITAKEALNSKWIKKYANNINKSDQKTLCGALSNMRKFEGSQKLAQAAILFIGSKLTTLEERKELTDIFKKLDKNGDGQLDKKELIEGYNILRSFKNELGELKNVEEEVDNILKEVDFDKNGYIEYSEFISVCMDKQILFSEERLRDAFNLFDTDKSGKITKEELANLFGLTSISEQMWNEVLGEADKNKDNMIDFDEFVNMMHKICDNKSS
Assay [6] has as its target Plasmodium falciparum protein kinase 6 (PK6, PF3D7_1337100) (UniProt Q8IDW1). Description: PfPK6 kinase inhibitors, biochemical, TCAMS library (AID 1159586). Conditions: recombinant PfPK6, Kinase-Glo ATP depletion luminescence.
Assay [7] concerns the target Protein kinase 7 (PK7), Plasmodium falciparum 3D7 (PF3D7_0213400) (UniProt Q7YTF7). Description: inhibition of Plasmodium PK7 catalytic activity – biochemical, TCAMS antimalarial set, Kinase-Glo luminescence (AID 1159587). Conditions: recombinant PfPK7, Kinase-Glo ATP depletion luminescence.
Assay [8] has as its target Calcium-dependent protein kinase 4 (Plasmodium falciparum (isolate 3D7)) (UniProt Q8IBS5). Description: PfCDPK4 kinase inhibitors, biochemical, TCAMS library (AID 1159588; cut-off not given, nearly all actives have IC50 up to about 0.91 µM). To be noted: recombinant PfCDPK4, Kinase-Glo ATP depletion luminescence.

Values without a mark were called inactive. For part of these data: Results with a measured potency or affinity are listed apart. The source made the active and inactive calls. Unless noted, how the calls were made is not given here.

This note sets out measurements from PubChem BioAssay.

Sequence of Protein kinase 7 (PK7), Plasmodium falciparum 3D7 (PF3D7_0213400) (Q7YTF7 1-343): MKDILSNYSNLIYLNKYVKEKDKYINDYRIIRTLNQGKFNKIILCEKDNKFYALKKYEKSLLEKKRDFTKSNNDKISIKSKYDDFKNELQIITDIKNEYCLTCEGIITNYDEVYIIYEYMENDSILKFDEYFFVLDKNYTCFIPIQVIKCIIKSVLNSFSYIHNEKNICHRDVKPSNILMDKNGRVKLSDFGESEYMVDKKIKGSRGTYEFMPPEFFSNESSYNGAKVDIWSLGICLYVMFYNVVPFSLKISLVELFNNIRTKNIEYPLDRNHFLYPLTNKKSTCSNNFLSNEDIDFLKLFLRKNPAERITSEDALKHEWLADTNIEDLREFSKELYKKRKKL
Sequence of Plasmodium falciparum protein kinase 6 (PK6, PF3D7_1337100) (Q8IDW1 1-305): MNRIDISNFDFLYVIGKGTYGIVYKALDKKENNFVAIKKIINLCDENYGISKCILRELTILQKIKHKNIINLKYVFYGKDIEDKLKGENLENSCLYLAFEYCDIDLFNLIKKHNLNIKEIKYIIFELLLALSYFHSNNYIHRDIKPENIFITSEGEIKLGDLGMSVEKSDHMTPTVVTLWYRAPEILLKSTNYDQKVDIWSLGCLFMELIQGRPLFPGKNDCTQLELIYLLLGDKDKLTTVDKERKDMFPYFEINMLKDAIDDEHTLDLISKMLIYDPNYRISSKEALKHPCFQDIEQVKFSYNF
Sequence of Calcium-dependent protein kinase 4 (Plasmodium falciparum (isolate 3D7)) (Q8IBS5 whole entry, looked up): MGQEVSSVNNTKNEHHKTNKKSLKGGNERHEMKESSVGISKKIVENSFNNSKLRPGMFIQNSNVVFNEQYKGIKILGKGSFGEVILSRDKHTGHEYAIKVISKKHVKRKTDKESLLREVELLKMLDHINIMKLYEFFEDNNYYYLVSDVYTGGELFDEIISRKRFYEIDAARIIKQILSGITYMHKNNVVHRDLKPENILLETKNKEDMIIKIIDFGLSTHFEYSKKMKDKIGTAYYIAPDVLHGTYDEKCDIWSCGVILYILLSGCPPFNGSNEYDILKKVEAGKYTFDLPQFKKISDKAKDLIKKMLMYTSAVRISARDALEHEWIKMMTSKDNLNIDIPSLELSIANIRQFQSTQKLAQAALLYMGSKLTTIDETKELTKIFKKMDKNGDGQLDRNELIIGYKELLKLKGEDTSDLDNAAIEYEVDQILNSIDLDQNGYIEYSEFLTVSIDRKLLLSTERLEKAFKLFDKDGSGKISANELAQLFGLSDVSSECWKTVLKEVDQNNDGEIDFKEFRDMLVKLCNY

As to `O=C(/C=C/c1ccc(Cl)c(Cl)c1)NCCCCCN1CCC(NC(=O)Nc2ccc([N+](=O)[O-])cc2)CC1`, the growth inhibition was 2% in assay [1] and 102% (active) in assay [4]. The inhibition was 20% in assay [2] and 2% in assay [3]. The result in assay [5], in assay [6], in assay [7] and in assay [8] was inactive.

Regarding `CCNc1cc(C(=O)N[C@@H](Cc2ccccc2Cl)[C@H](O)CNC(C)CCCC(C)C)cc(N2CCCCS2(=O)=O)c1` (some centres undefined), the growth inhibition in assay [1] is 62% (active); in assay [4], 97% (active). Moreover, the values for the inhibition in assay [2] and in assay [3] were 12% and 2%, respectively. The outcome in assay [5], in assay [6], in assay [7] and in assay [8] was inactive.

`C=CCn1c(Sc2ccc(C#N)c([N+](=O)[O-])c2)nnc1-c1cc(OC)cc(OC)c1`: the figures for the growth inhibition in assay [1] and in assay [4] were 84% (active) and 96% (active), respectively. For the same compound, the inhibition is 12% in assay [2] and 0% in assay [3]. The outcome in assay [5], in assay [6], in assay [7] and in assay [8] was inactive.

In the case of `Cc1cc(F)ccc1[C@H]1CNCCN1C(=O)N(C)[C@@H](C)c1cc(C(F)(F)F)cc(C(F)(F)F)c1`, the growth inhibition in assay [1] was 99% (active); in assay [4] it was 100% (active). Also, the results for the inhibition in assay [2] and in assay [3] were 20% and 1%, respectively. Besides, the result in assay [5], in assay [6], in assay [7] and in assay [8] was inactive.

Regarding `Cc1cc(NCCC(=O)NCc2cccc(F)c2)nc(NCCc2ccc(F)cc2)n1`, the growth inhibition in assay [1] was 2%; in assay [4] it was 89% (active). The results for the inhibition in assay [2] and in assay [3] were 0% and -1%, respectively. The result in assay [5], in assay [6], in assay [7] and in assay [8] was inactive.

For the compound `CCOC(=O)CCCc1cc(NC2CCN(C)CC2)nc(Nc2ccc(OC)cc2)n1`, the growth inhibition in assay [1] is 17%; in assay [4] it was 99% (active). The inhibition was 41% in assay [2] and -2% in assay [3]. Besides, the outcome in assay [5], in assay [6], in assay [7] and in assay [8] was inactive.

As for `N#Cc1ccnc(-c2ccc(CNC3CCN(CC4Cn5c(=O)ccc6ccc(F)c4c65)CC3)cc2)c1` (centres undefined), the growth inhibition in assay [1] is 41%; in assay [4] it was 88% (active). Also, the inhibition was 24% in assay [2] and 2% in assay [3]. Also, the outcome in assay [5], in assay [6], in assay [7] and in assay [8] was inactive.

In the case of `N#Cc1cccc(C(=O)Nc2cccc(-c3ccc(C(=O)NCCCN4CCOCC4)cc3)c2)c1`, the growth inhibition in assay [1] was 21%; in assay [4] it was 96% (active). Besides, the inhibition in assay [2] was 21%; in assay [3] it was -8%. The result in assay [5], in assay [6], in assay [7] and in assay [8] was inactive.

`CCOC(=O)[C@H](Cc1cccc2ccccc12)NC(=O)[C@H](CCC(=O)OC(C)(C)C)NC(=O)c1ccc(N(C)Cc2cnc3nc(N)nc(N)c3n2)cc1`: the growth inhibition is 96% (active) in assay [1] and 93% (active) in assay [4]. The inhibition in assay [2] is 66% (active); in assay [3] it was -2%. Further, the outcome in assay [5], in assay [6], in assay [7] and in assay [8] was inactive.

On to `COc1cc(C(=O)NC2CCc3ccccc32)cc(Cl)c1OC` (centres undefined), for which the growth inhibition is 60% (active) in assay [1] and 85% (active) in assay [4]. Besides, the inhibition in assay [2] was 12%; in assay [3] it was -4%. Moreover, the outcome in assay [5], in assay [6], in assay [7] and in assay [8] was inactive.

For `COc1ccccc1N1CCN(c2cccc(F)c2C#N)CC1`, the growth inhibition was 59% (active) in assay [1] and 85% (active) in assay [4]. The inhibition in assay [2] and in assay [3] was -2% each time. Also, the result in assay [5], in assay [6], in assay [7] and in assay [8] was inactive.

Regarding `Cc1cnn(-c2cccc(C(=O)NC3CCC(CCN4CCc5ccc(C#N)cc5CC4)CC3)c2)c1` (centres undefined), the values for the growth inhibition in assay [1] and in assay [4] were 48% and 94% (active), respectively. For the same compound, the inhibition was 24% in assay [2] and -9% in assay [3]. Moreover, the outcome in assay [5], in assay [6], in assay [7] and in assay [8] was inactive.

For the compound `COc1ccc(CNCc2ccc(F)cc2)cc1-c1cccc(S(=O)(=O)NCCN2CCCC2)c1`, the growth inhibition in assay [1] is 54% (active); in assay [4], 101% (active). The inhibition in assay [2] is 43%; in assay [3], -3%. Moreover, the result in assay [5], in assay [6], in assay [7] and in assay [8] was inactive.

Regarding `c1csc(-c2nc(N3CCCC3)ncc2-c2ccsc2)n1`, the growth inhibition in assay [1] was 75% (active); in assay [4] it was 89% (active). The values for the inhibition in assay [2] and in assay [3] were 1% and 3%, respectively. In addition, the outcome in assay [5], in assay [6], in assay [7] and in assay [8] was inactive.

On to `NCC1CCCN1Cc1ccc(-c2ccc(-c3nc4ccc(C(F)(F)F)cc4[nH]3)cc2)cc1` (centres undefined), for which the growth inhibition in assay [1] was 98% (active); in assay [4] it was 101% (active). The figures for the inhibition in assay [2] and in assay [3] were 35% and 3%, respectively. In addition, the outcome in assay [5], in assay [6], in assay [7] and in assay [8] was inactive.

Regarding `Cc1cc(N[C@@H](CC(C)C)C(=O)NCc2cccs2)nc(Nc2ccccc2)n1`, the growth inhibition in assay [1] is 57% (active); in assay [4] it was 100% (active). Also, the inhibition in assay [2] was 18%; in assay [3] it was 1%. The outcome in assay [5], in assay [6], in assay [7] and in assay [8] was inactive.

On to `CCOc1ccc(S(=O)(=O)N(C)c2ccc(OCC(=O)Nc3nccs3)cc2)cc1`, for which the growth inhibition was 4% in assay [1] and 95% (active) in assay [4]. Further, the inhibition in assay [2] is 8%; in assay [3], 3%. Besides, the outcome in assay [5], in assay [6], in assay [7] and in assay [8] was inactive.

Turning to `Nc1c(Cl)cc(C(O)CNCCCCCOCCc2ccc3occc3c2)cc1Cl` (centres undefined), the growth inhibition in assay [1] was 74% (active); in assay [4] it was 99% (active). In addition, the inhibition in assay [2] was -2%; in assay [3] it was -1%. Besides, the result in assay [5], in assay [6], in assay [7] and in assay [8] was inactive.
